This is one part of a sample in which hits are shown more often than they occur.
DUX4 txn inh: inhibitors of DUX4-driven ZSCAN4 reporter expression, primary screen, 293T cells, Gaussia and Italica luciferase. 0.8% of 37,000 active. 293T-iDUX4 ZSCAN4-Gaussia luciferase reporter, 24 h; active compounds read low. activity change, negative = inhibition, % (test concentration not listed). AID 1224904, 2016;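 active means mean inhibition of at least 10% in the main channel, exceeding the control channel by a set limit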;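 further: 0% = median of neutral control wells and -100% = median of positive control wells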
Starred values were filed as active, the others as inactive; ! = not confirmed by another sample.

SMILES | DUX4 txn inh
C/C=C/c1ccc([C@H]2[C@@H](CO)N3CCCCN(S(=O)(=O)c4cccc(C)c4)C[C@@H]23)cc1 | -44*
COc1cccc(CN2[C@@H](CO)[C@@H](c3ccccc3)C23CN(Cc2ccccc2OC)C3)c1 | -38*
CC(C)CC#Cc1ccc([C@H]2[C@H](CO)N3CCCCN(S(=O)(=O)Cc4ccccc4)C[C@@H]23)cc1 | 2
C[C@H](CO)N1C[C@H](C)[C@@H](CN(C)Cc2ccc(C(=O)O)cc2)OCc2cnnn2CCCC1=O | 7
COc1cccc(C#Cc2ccc3c(c2)[C@@H]2[C@@H](CCN2C(=O)c2ccccc2F)[C@@H](CO)N3)c1 | 8
COc1cccc(CN2[C@@H](CO)[C@@H](c3ccccc3)C23CN(C(=O)C2CCC2)C3)c1 | -6
CCCNC(=O)N1C[C@@H]2N[C@H](C1)C2c1ccc(-c2cccc(F)c2)cc1 (stereo not given in full) | -43*!
COc1ccc2c3c([nH]c2c1)[C@H](CO)NCC31CCN(C(=O)Nc2ccc(F)cc2F)CC1 | 8
O=C(Cc1cccnc1)N[C@H]1CC[C@@H](CCNS(=O)(=O)c2ccccc2Cl)O[C@H]1CO | -1
CO[C@H]1CC[C@@H]2CCN(C)C(=O)[C@H](C)[C@H](OC)CN(C)C(=O)c3cccc(C#N)c3OC[C@@H]1O2 | -3
CS(=O)(=O)N1CC2(C1)[C@H](c1ccccc1)[C@@H](CO)N2Cc1ccc(F)cc1 | -2
CO[C@H]1CN(C)C(=O)c2ccc(NS(=O)(=O)CC(F)(F)F)cc2OC[C@H](C)N(CC2CCCCC2)C[C@H]1C | 4
CN(C)C(=O)c1cccc(-c2ccc(C3[C@@H]4CN(C(=O)Nc5ccccc5F)C[C@H]3N4)cc2)c1 (stereo not given in full) | 3
Cc1ccccc1-c1ccc([C@@H]2[C@@H](CO)N3C(=O)CN(C(=O)c4cccnc4)C[C@@H]23)cc1 | 0
O=C(C[C@H]1C[C@@H]2c3cc(NC(=O)C4CCOCC4)ccc3O[C@@H]2[C@@H](CO)O1)NCc1cccnc1 | 1
COc1ccc2c3c(n(C)c2c1)[C@@H](CO)N(CC1CC1)CC31CN(C(=O)c2ccc(F)cc2)C1 | -26*
O=C(NC1CCCCC1)[C@@H]1[C@@H](CO)[C@@H]2Cn3c(cccc3=O)[C@@H]2N1CC1CCCC1 | -9
OC[C@@H]1[C@@H](c2ccc(C#Cc3ccccc3)cc2)[C@H]2CN(Cc3cncnc3)CCCCN12 | -4
COc1ccc(-c2ccc3c(c2)[C@H]2[C@H](CCN2Cc2ccncc2)[C@@H](CO)N3)cc1 | 7
C[C@@H]1CN([C@H](C)CO)C(=O)CCCn2cc(nn2)CO[C@H]1CN(C)Cc1cccc(O)c1 | 12
N#Cc1cccc(-c2ccc3c(c2)[C@H]2[C@H](CCN2C(=O)c2ccncc2)[C@@H](CO)N3)c1 | 7
C[C@H](CO)N1C[C@H](C)[C@@H](CN(C)Cc2ccc(C(=O)Nc3ccccc3N)cc2)OCc2cnnn2CCCC1=O | -20*
O=C(c1ccccc1F)N1CC[C@@H]2[C@H](CO)Nc3ccc(C#Cc4ccc(F)cc4)cc3[C@@H]21 | -33*
C/C=C/c1ccc(C2[C@@H]3CN(S(=O)(=O)c4ccc(C)cc4)C[C@H]2N3)cc1 (stereo not given in full) | 4
OC[C@H]1Nc2ccc(-c3cccc(F)c3)cc2[C@H]2[C@@H]1CCN2Cc1ccc(F)cc1 | -32*
SMILES | DUX4 txn inh
OC[C@@H]1[C@@H](c2ccc(/C=C/c3ccccc3)cc2)[C@@H]2CN(Cc3cncnc3)CCCCN12 | 0
COc1ccc2c3c([nH]c2c1)[C@H](CO)N(C(=O)C1CCCCC1)CC31CN(C(=O)c2ccncc2)C1 | -1
CCCN1[C@@H]2Cn3c(ccc(-c4ccccc4OC)c3=O)[C@H]1[C@@H](C(=O)NCc1ccccn1)[C@@H]2CO | 10
COc1ccc2c3c([nH]c2c1)[C@H](CO)N(Cc1cc(F)ccc1F)CC31CN(C(=O)C2CCC2)C1 | -74*
COc1ccc2c3c(n(C)c2c1)[C@@H](CO)N(C(=O)c1ccccc1)CC31CN(C(C)=O)C1 | 12
N#Cc1cccc(-c2ccc(C3[C@@H]4CN(S(=O)(=O)c5ccccc5)C[C@H]3N4)cc2)c1 (stereo not given in full) | -41*!
C[C@@H]1CN([C@@H](C)CO)C(=O)c2ccccc2-c2ccccc2CO[C@@H]1CN(C)Cc1ccc(C(F)(F)F)cc1 | 12
CO[C@H]1CN(C)C(=O)c2cc(NC(=O)CC(F)(F)F)ccc2OC[C@H](C)N(C(=O)C2CCCCC2)C[C@@H]1C | 3
C[C@H](CO)N1C[C@H](C)[C@H](CN(C)Cc2cccc3c2OCCCO3)OCc2ccccc2-c2ccccc2C1=O | -1
O=S(=O)(Cc1ccccc1)NCC[C@H]1CC[C@H](NS(=O)(=O)c2ccc(F)cc2)[C@@H](CO)O1 | 2
COc1ccc(NC(=O)N2C[C@@H]3N[C@H](C2)C3c2ccc(-c3cccc(F)c3)cc2)cc1 (stereo not given in full) | -4
COc1ccc(S(=O)(=O)N2CCCCN3[C@H](CO)[C@@H](c4ccc(C#CC(C)C)cc4)[C@@H]3C2)cc1 | 1
O=C(C1CCC1)N1CC[C@@H]2[C@@H](CO)Nc3ccc(-c4cccc(F)c4)cc3[C@@H]21 | 11
C[C@@H]1CN([C@@H](C)CO)C(=O)CCCn2nncc2CO[C@@H]1CN(C)Cc1ccc(C(=O)O)cc1 | 3
O=S(=O)(c1ccccc1)N1CCCCN2[C@H](CO)[C@H](c3ccc(C#Cc4cccnc4)cc3)[C@@H]2C1 | -56*
O=C(C1CC1)N1CCCCN2[C@H](CO)[C@H](c3ccc(C#CC4CCCC4)cc3)[C@H]2C1 | -1
C[C@@H]1CN([C@@H](C)CO)C(=O)c2c(c3ccccc3n2C)-c2ccccc2CO[C@@H]1CN(C)Cc1ccc(-c2ccccc2)cc1 | 13
CC(C)(O)C#Cc1ccc([C@H]2[C@@H](CO)N3CCCCN(Cc4ccccc4F)C[C@@H]23)cc1 | 19
COCC(=O)N1CC2(C1)CN(Cc1ccccc1Cl)[C@H](CO)c1[nH]c3cc(OC)ccc3c12 | -5
C[C@@H]1CN([C@H](C)CO)C(=O)c2c(c3ccccc3n2C)-c2ccccc2CO[C@@H]1CN(C)Cc1ccncc1 | -1
CC1C=NC(S(=O)(=O)N2CC[C@@H]3[C@@H](CO)N(C)c4ccc(-c5ccccc5)cc4[C@@H]32)=N1 (stereo not given in full) | 24
CCC(=O)N1C[C@H](O)COC[C@@H]2O[C@H](CC(=O)NCC3CCCCC3)CC[C@H]21 | 5
Cc1cccc(-c2ccc(C3[C@@H]4CNC[C@H]3N4)cc2)c1 (stereo not given in full) | -3
CC(C)CC#Cc1ccc([C@H]2[C@H](CO)N3C(=O)CN(C(=O)c4cccc(F)c4)C[C@@H]23)cc1 | -38*
C/C=C/c1cnc2c(c1)C(=O)N([C@@H](C)CO)C[C@@H](C)[C@H](CN(C)S(=O)(=O)c1cn(C)cn1)O2 | -5
OC[C@@H]1[C@H](c2ccc(C#Cc3cccnc3)cc2)[C@H]2CN(Cc3ccccc3F)CCCCN12 | -57*
COc1ccc2c3c([nH]c2c1)[C@H](CO)N(C(=O)Nc1ccc(F)cc1)CC31CN(C(=O)Nc2ccccc2)C1 | -7
C/C=C/c1ccc([C@H]2[C@@H](CO)N(C(C)=O)[C@@H]2CN(CCC)C(C)=O)cc1 | 1
CCC(=O)N1[C@H](CO)[C@H](c2ccccc2)C12CN(C(=O)c1cnccn1)C2 | 8
